Inconclusive results are not listed. A call without a number means that no potency is given here. Activity calls are given as the source filed them. The call rests on the fitted dose curve; in most records, active means well fitted inhibition curve with a large enough effect; inconclusive means small, poorly fitted or top-dose-only effect; inactive means flat fitted curve, though single readings scatter.

In the test the test system is Zika virus NS2B-NS3 protease. The test can be described thus: Primary screen GU AMC qHTS for Zika virus inhibitors (AID 1347154). Further: nearly all actives have a fitted effect of over 70% in size. A digest of the protocol: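 Fluorogenic AMC-substrate cleavage by noncovalent NS2B-NS3 protease complex (25 nM, pH 8.0 Tris buffer with Tween 20) followed for 15 minutes at room temperature (~20% conversion). Percent inhibition from ex340/em450 signal change, fitted by 4-parameter Hill equation.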

Consider `CN(CCc1ccc(Cl)c(Cl)c1)CC(O)COc1ccc(NS(C)(=O)=O)cc1` (stereo unspecified), for which the Potency entry is “inactive”.

The values are drawn from PubChem BioAssay (NCATS).
